The panel holds about 79,000 compounds, 15% with a hit somewhere; the sample as a whole holds those more often. A number with no mark means an inactive call. Calls of active or inactive are those of the source. Cut-off read from the data, not from the text of the source: active = growth inhibition above about 70%; inactive = the rest.
How the values were obtained:
[1] = NCI Yeast Anticancer Drug Screen. Data for the rad50 strain (AID 155);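 note: 0% = growth of vehicle-only cultures of the same strain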; conditions: S. cerevisiae rad50 strain growth inhibition; at 50.0 µM; hits give high values
Outline: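 Genetically altered yeast (DNA repair pathway); compound treatment; growth inhibition vs vehicle ctrl.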

[2] = NCI Yeast Anticancer Drug Screen. Data for the mec2-1 strain (AID 157); conditions: S. cerevisiae mec2-1 strain, at 50.0 µM, hits give high values
Outline: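 Using mec2-1 yeast: add compound, measure growth, express inhibition versus vehicle-treated cultures.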

[3] = NCI Yeast Anticancer Drug Screen. Data for the sgs1 mgt1 strain (AID 161);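 note: 0% = growth of cultures given vehicle only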; conditions: S. cerevisiae sgs1 mgt1 strain, at 50.0 µM, hits give high values
Outline: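 Percent growth inhibition was derived by comparing compound-exposed mutant yeast with vehicle-exposed cultures. The strain carries alterations in DNA damage repair.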

[4] = NCI Yeast Anticancer Drug Screen. Data for the cln2 rad14 strain (AID 165);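 note: 0% = growth equal to vehicle treated cultures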; conditions: S. cerevisiae cln2 rad14 strain, at 50.0 µM, hits give high values
Outline: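 Yeast strain cln2 rad14, bearing defects in cell cycle control and DNA repair, serves as the test system; values reflect growth inhibition compared with vehicle.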

[5] = NCI Yeast Anticancer Drug Screen. Data for the bub3 strain (AID 167); conditions: S. cerevisiae bub3 mutant strain, at 50.0 µM, hits give high values
Outline: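 Yeast carrying a defined mutation is treated with each compound, and growth is compared with that of vehicle-exposed cells to give inhibition.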

[6] = NCI Yeast Anticancer Drug Screen. Data for the mlh1 rad18 strain (AID 175); conditions: S. cerevisiae mlh1 rad18 strain growth inhibition; at 50.0 µM; hits give high values
Outline: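 Steps: expose repair-defective yeast to compound; measure growth; express inhibition against vehicle-treated controls.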

SMILES	growth inhibition [1]	growth inhibition [2]	growth inhibition [3]	growth inhibition [4] [%]	growth inhibition [5]	growth inhibition [6]
Oc1cc(N2CCCC2)ccc1/C=N/N1C(=S)N(c2ccccc2)C(=Nc2ccccc2)C1=Nc1ccccc1	-23.1%	-31.8%	-1.3%	6.7	-30.6%	-39.9%
COC(=O)c1ccc(C[P+](c2ccccc2)(c2ccccc2)c2ccccc2)cc1	15.5%	7.75%	44.3%	40.2	0.95%	43.1%
O=C(c1ccccc1)c1ccc(OCCOc2ccc(C(=O)c3ccccc3)cc2)cc1	-0.7%	-1.7%	2.15%	-15.1	3.9%	-13.2%
CCN(CC)CC(C)(C)C(O)c1ccc(OC)c2ccccc12 (stereo unspecified)	-6.15%	7.3%	17.9%	-26.8	9.45%	8.8%
O=C([O][Sb]([O]C(=O)C(Br)Br)([c]1ccccc1)([c]1ccccc1)[c]1ccccc1)C(Br)Br	15.7%	5%	20.6%	-14.2	-0.1%	36.6%
COc1nc(NC2OC(COC(C)=O)C(OC(C)=O)C(OC(C)=O)C2OC(C)=O)c(C(=O)CCl)c(=O)[nH]1 (stereo unspecified)	3.75%	6.5%	8.45%	-0.4	-2.2%	13.7%
CC(=O)C1=C(C)C2CC3(C)CC(C2(C)C1)C3(C)C (stereo unspecified)	8.45%	-17.1%	-0.95%	10.6	-9.75%	-6%
C(=Nc1cnc2ccccc2c1)c1ccc2ccccc2n1	-5.3%	-13.4%	-11.3%	-6.2	-55.9%	-14.8%
CCOC(=O)C(C)(C)Oc1ccc(N=[N+]=[N-])cc1	13.1%	9.15%	41.5%	4.35	5.8%	19.6%
CN(C)c1ccc(C=C2/C(=N\O)c3ccccc3/C2=N/O)cc1	-1.5%	38.1%	39%	-8.2	34.2%	48.1%
N#Cc1c(C(=O)NN)c2c(-c3ccc4ccccc4c3)n[nH]c(=O)c2[nH]c1=O	20.4%	23.4%	30.4%	4.1	7.1%	42.9%
CSc1nccc(=O)n1C	9.6%	-14.8%	-9.8%	-52.6	-21.6%	-2.15%
O=C(NCC1CC1)NC(=O)c1c(F)cccc1Cl	-1.2%	-13%	12.6%	20.8	36.6%	9.65%
C=C(Cl)C(=C)CCC(Cl)C(C)C (stereo unspecified)	-6.15%	-9.4%	1.6%	20.6	0.25%	0.55%
Cc1ccc2cccc(C)c2n1	-14.9%	-26.6%	-45.3%	-6.7	-29.6%	-23.5%
Cc1ccc(S(=O)(=O)N/N=C2/C(=N/NS(=O)(=O)c3ccc(C)cc3)C3CCC2C3)cc1	6.7%	4.85%	-2.75%	-29.2	-1.7%	-6.45%
Cc1cccc(NC(=O)CCl)c1C	-18.1%	-37.6%	-7.65%	11.8	-21.9%	-3.7%
Cn1cnc2c(=S)nc[nH]c21	7.75%	-10%	-25.1%	-9.9	-8.75%	-20.9%
COC(=O)C(Cc1nc2ccc(Cl)cc2[nH]c1=O)/C(=N/O)C(=O)Nc1cccc(Cl)c1C (stereo unspecified)	22.6%	0.95%	0.85%	-40.9	0.3%	-4.55%
COc1cccc(C2CC(C)(O)Oc3cc4c(cc32)OCO4)c1O (stereo unspecified)	9.15%	-8.25%	-9.45%	12.1	23.3%	6.65%
COC(=O)C(=O)C(C(C)=O)C(=O)C(=O)Nc1ccc(C)cc1C (stereo unspecified)	19.1%	14.1%	1.95%	15.2	26.1%	17.9%

SMILES	growth inhibition [1]	growth inhibition [2]	growth inhibition [3]	growth inhibition [4] [%]	growth inhibition [5]	growth inhibition [6]
COC(=O)c1c(-c2ccccc2)cc2c3cc(-c4ccccc4)c(C(=O)OC)n3c3ccccc3n12	-2.35%	-4.55%	-31.5%	-23.9	-1.95%	-10.6%
Cc1ccc(C2(C#N)CCCC2)cc1	5.55%	-1%	12%	3.85	15.6%	4.7%
CNC1C(O)C(OC2C(N)CC(N)C(OC3OC(CN)C(O)C(O)C3O)C2O)OCC1(C)O (stereo unspecified)	27.1%	-17.1%	-12.7%	4.85	9.9%	20.6%
CCNc1ncnc2c1cnn2C1CCCCC1	5.3%	-7.15%	-5.85%	-35.9	0.5%	-2.5%
CC(=O)OCC1OC(OC(C)=O)C(NC(=O)C(C)NC(=O)OCc2ccccc2)C(OC(C)=O)C1OC(C)=O (stereo unspecified)	37.1%	6.9%	16.2%	11.6	-1.05%	14.6%
O=C(Nc1ccccc1)C1C2C=CC(CC2)C1C(=O)Nc1ccccc1 (stereo unspecified)	-0.25%	4.95%	7.7%	-10.2	-11.5%	-13.6%
COc1cccc(C2N(Cc3ccccc3OC)CCCN2Cc2ccccc2OC)c1	8.15%	11.8%	29.5%	21.8	-5.8%	8%
c1ccc(Cc2c[nH]c3ccccc23)cc1	9.45%	-0.05%	9.4%	-9.6	-1.85%	14.9%
C=CCC(C(=O)O)c1ccccc1 (stereo unspecified)	-11.2%	-12.2%	-5.2%	-29.9	-14.6%	1.75%
Cn1c(=O)c(N=Nc2c(=O)n(C)c(=O)n3c2[nH]c2ccccc23)c2[nH]c3ccccc3n2c1=O	-2.1%	17.1%	7.4%	-27.4	-10.7%	12.2%
COC(=O)C[C@H](C)[C@H](C)CC(=O)O	-17.6%	-19.9%	-1.6%	-7.3	-0.45%	-12.9%
OCC1OC(n2c(SCc3ccccc3)nc3ccccc32)C(O)C1O (stereo unspecified)	-3.5%	1.45%	-9.1%	-11.9	6.4%	0.1%
O=C(c1nc2ccccc2[nH]c1=O)C(O)c1ccccc1 (stereo unspecified)	6.9%	-23.6%	-3.1%	17.4	-12.8%	-2.2%
CC(=O)Oc1ccc([N+](=O)[O-])cc1	16.9%	12.7%	27.4%	-17.7	-1%	34%
CCSCC1(c2ccc(OC)cc2)NC(=O)NC1=O (stereo unspecified)	-20.5%	2.65%	7.6%	-10.1	-10.7%	1.05%
O=C1c2cc(O)c(O)cc2O[C@H](c2ccc(O)c(O)c2)[C@H]1O	2.15%	-35.1%	11.8%	16.2	-8.7%	-46.7%
CCS(=O)(=O)/C=C(\C(=O)c1ccccc1)c1ccccc1	83.1% (active)	93.5% (active)	94% (active)	47.2	89.8% (active)	93.3% (active)
O=C(/C=C/c1ccccc1)c1cccc([N+](=O)[O-])c1	26%	14.6%	21.4%	54.9	41.9%	4.4%
CC(=O)Oc1c(C(=O)O)cccc1-c1ccccc1	-12.8%	-7.1%	9.6%	-15.8	30%	4.95%
CC1(C)OC(C)(C)c2c1nnc(-c1ccccc1[N+](=O)[O-])[n+]2[O-]	8.1%	11.5%	22.4%	12.8	26.9%	14.1%

— PubChem BioAssay (NCI)
